Source: PubChem BioAssay (several laboratories)
DAX1 inh-1 = inhibits human nuclear receptor DAX1. P51843. HEK293 Gal4-DAX1 luciferase reporter, luminescence. inhibition, % at 6.75 µM. 340,000 tested, 0.99% active. AID 504766;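 active = inhibition above the mean over all tested compounds plus 3 SD, cut at about 4.2% in these data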;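 also: 0% = DAX1-transfected cells with DMSO and 100% = empty-vector control cells with DMSO; inhibition shows as a rise in luminescence from relieved DAX1 repression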
Target sequence (P51843 207-470 limits assumed): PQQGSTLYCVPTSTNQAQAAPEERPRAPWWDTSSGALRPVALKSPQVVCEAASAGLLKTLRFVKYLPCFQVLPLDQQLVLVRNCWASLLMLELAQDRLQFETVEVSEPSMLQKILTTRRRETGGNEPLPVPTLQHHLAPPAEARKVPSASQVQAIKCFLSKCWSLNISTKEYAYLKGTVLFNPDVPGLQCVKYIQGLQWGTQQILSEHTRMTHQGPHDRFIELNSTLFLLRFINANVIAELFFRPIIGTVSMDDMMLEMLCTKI
ssDAF12 agonist = activators of S. stercoralis DAF-12 nuclear receptor. HEK293 ssDAF-12/GRIP1 lit1-tk-luc reporter, luminescence; % of 3 µM dafachronic acid response. activation, % at 6.8 µM. 370,000 tested, 1% active. AID 652126;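 active = activation above the mean over all tested compounds plus 3 SD, cut at about 0.9% in these data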;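 also: 0% = DMSO-only wells and 100% = 3 µM delta7-dafachronic acid wells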
hgDAF-12 ag = activates the H. glycines DAF-12 receptor ligand-binding domain | HEK293 GAL4-hgDAF12 UAS-luciferase reporter, agonist luminescence; normalized to butyrate control | activation, % at 6.8 µM | 370,000 tested, 1.8% active | AID 687014;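 active = activation above a cutoff set at the mean of all screened compounds plus 3 SD, cut at about 10% in these data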;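 also: 0% = DMSO wells and 100% = sodium butyrate wells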
DAX1 inh-2 = inhibitors of DAX1 repression of SF-1 activated StAR promoter; AID 652010; 370,000 tested, 1.1% active; HEK293T StAR-luciferase reporter, SF-1/DAX-1 repression relief; inhibition, % at 6.8 µM;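 active = inhibition above the mean over all tested compounds plus 3 SD, cut at about 3.6% in these data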;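 also: 0% = DAX-1 cells with DMSO and 100% = cells lacking DAX-1 with DMSO; higher inhibition means more luminescence from relief of DAX-1 repression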
hcDAF12 agonist = H. contortus DAF-12 activation, primary screen. HEK293 hcDAF-12 lit1-tk-luc reporter, luminescence; 0% DMSO, 100% Δ7-dafachronic acid. activation, % at 6.8 µM. 370,000 tested, 1.4% active;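 active = activation above the mean of all tested compounds plus 3 SD, cut at about 5.5% in these data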;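 also: 100% = response to 3 µM Δ7-dafachronic acid high control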
PolyA inhibitor = inhibitors of polyadenylation in S. cerevisiae; 300,000 tested, 0.02% active; AID 1875; S. cerevisiae SKY197-pL101 polyadenylation reporter, beta-gal luminescence; efflux-impaired pdr1/pdr3 knockout yeast; score 100 = 6 SD above DMSO; activity score, % at 12 µM;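 active = lowest replicate activity score at least 50, where 100 means six control SD above control mean; inconclusive = lowest score under 50 but half or more replicates reach 50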;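 also: yeast exposed to compound for 9 h at 30 °C; higher score means more reporter readthrough which indicates perturbed polyadenylation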
Starred values were filed as active, the others as inactive; u = inconclusive; x = no result shown. Most compounds without a hit are left out; they make up all but 4.1% or so of the library.

SMILES	DAX1 inh-1	ssDAF12 agonist	hgDAF-12 ag	DAX1 inh-2	hcDAF12 agonist	PolyA inhibitor
O=C1CCCCCN1Cc1nnc(SCc2nc3ccccc3s2)n1-c1ccccn1	2	1.9*	9	2	5.7*	0
O=C(c1ccccc1)n1ccc2ccc(-c3ccc4ccn(Cc5ccccc5)c4c3)cc21	x	0	11*	-1	2	x
N#C/C(=N\Nc1ccc(F)cc1)C(=O)C1CC1	x	-1	0	0	0	-5
Cn1cccc1C(=O)OCc1cc(-c2ccco2)on1	3	0	10	4.3*	2	x
COc1cccc(C2CC(c3ccccc3OC)n3ncnc3N2)c1 (stereo not drawn)	5.5*	-1	0	0	0	16
Cc1cc(C)cc(-n2ncc3c2CCCC3NC(=O)c2csnn2)c1 (stereo not drawn)	1	-1	4	4.5*	-4	8
CCN(CC)C(=O)c1cc([N+](=O)[O-])cc2c1-c1ccc([N+](=O)[O-])cc1C2=C(C#N)C#N	1	-1	0	0	0	-8
O=C(Nc1ccc2oc(-c3ccccc3)nc2c1)c1ccc2c(c1)OCCO2	-1	-2	-5	-2	-2	14
COc1ccc(C(=O)Nc2cccc(-c3ccc(N4CCOCC4)nn3)c2)cc1OC	1	0	3	2	1	2
CN1CCN(c2nc(-c3ccccc3O)nc3ccccc23)CC1	1	0	4	0	6.5*	-5
CCn1c([N+](=O)[O-])nc2c1c(=O)[nH]c(=O)n2C	-1	-1	3	0	0	6
CC(=O)Oc1ccc(-c2csc(Nc3cccc(C)n3)n2)cc1	5.5*	2.4*	9	2	4	-3
COc1ccc2c(c1)CC/C(=C/c1cc(OC)c(OC)c(OC)c1)C2=O	-3	-2	0	-1	-4	-7
O=C(Nc1nc2cc3c(cc2s1)OCO3)C1=COCCO1	-4	-2	-7	-4	-3	2
NC(=O)c1ccccc1OCCOCCOCCOc1ccccc1C(N)=O	1	-1	-1	1	-1	-5
O=C1C2CCCN2C(c2ccc(F)cc2)N1c1cccc(Cl)c1 (stereo not drawn)	3	-1	3	1	6.4*	17
O=C(O)CCSc1nc(C(F)(F)F)cc(=O)n1-c1ccccc1	5.7*	-1	-2	0	0	2
COc1ccc(C(=O)/C=C/c2ccc(OC3CSC3)cc2)cc1OC	-1	-1	0	-1	-2	8
COc1ccc(CNc2nc3ccccc3n2C(C)C)c(O)c1	1	-1	0	0	-3	-6
CCN(CC)C(=O)CSc1ncnc2c(-c3cccs3)nsc12	1	0.9*	2	1	2	x
Brc1cccc2sc(N3CCCC3)nc12	1	1	11*	1	3	-23
CC(=O)NCc1ccc(OCCCN2CCC(C(O)(c3ccccc3)c3ccccc3)CC2)cc1	x	-1	0	2	-1	x
c1ccc2[nH]c(NN=C3CCCCCC3)nc2c1	1	0	2	1	5	-6
COc1ccc(OC(=O)NCCc2ccccc2)cc1	2	0	13*	0	2	13
Cn1nc(C(=O)OCC(=O)Nc2ccccc2[N+](=O)[O-])c2ccccc2c1=O	0	1.0*	0	0	2	x
SMILES	DAX1 inh-1	ssDAF12 agonist	hgDAF-12 ag	DAX1 inh-2	hcDAF12 agonist	PolyA inhibitor
Cc1nn(C)cc1/C=C/C(=O)c1ccc(O)cc1	1	-1	11*	2	3	-2
CCn1c(=O)c2cc(C(=O)NCC(OC)OC)sc2c2ccccc21	6.2*	-1	-2	0	-2	7
CCC(C)c1ccc(S(=O)(=O)N2CCN(C(=O)CN3C(=O)NC(C)(C4CC4)C3=O)CC2)cc1 (stereo not drawn)	1	-1	-2	1	0	x
CC(OC(=O)CC1Sc2ccccc2NC1=O)C(=O)N(C)Cc1ccccc1 (stereo not drawn)	2	1.0*	3	1	2	x
CN(Cc1cccc(Cl)c1Cl)C(=O)CCNC(=O)c1ccco1	-1	0	-1	4.1*	3	x
COc1ccc(NCC(=O)Nc2cc(S(=O)(=O)N3CCOCC3)ccc2N2CCOCC2)c(OC)c1	7.1*	-2	-1	0	-1	-6
CN1OC[C@@H]2CN(CC3CCCCC3)[C@H](c3ccc(-c4ccc(C#N)cc4)cc3)C[C@@H]21	x	0	0	3	0	x
O=C(Nc1ccncc1)c1cccc(S(=O)(=O)N2CCc3ccccc32)c1	-4	-2	-6	-7	-4	-6
N#C/C(=C/c1ccc(-c2cc([N+](=O)[O-])ccc2Cl)o1)C(N)=O	9.3*	-2	-5	-2	-2	-12
CCCc1nc2ccc(C(=O)OC)cn2c1Cc1ccc(C)cc1	x	1	2	0	3	x
Cc1nc2ccccc2c2oc(C(=O)NCCN3CCN(C)CC3)cc12	3	-1	12*	0	0	-13
COc1ccc(S(=O)(=O)N2CCOC23CCN(S(=O)(=O)c2ccccc2)CC3)cc1	4.3*	-1	2	1	-1	29
COc1cc(Cl)cc(C(c2c(C(=O)O)[nH]c3ccccc23)c2c(C(=O)O)[nH]c3ccccc23)c1O	1	-1	2	1	5.7*	-16
CN(C)c1ccc(C=C2SC(=S)NC2=O)cc1	1	0	3	1	2	x
O=C(O)c1cccc2c1C(=O)N(Cc1ccccc1)C2	0	1.2*	1	1	-1	18
CCOC(=O)C1=CCN(S(=O)(=O)c2ccccc2Cl)C1c1ccc(Cl)cc1 (stereo not drawn)	x	-1	-2	-1	-2	x
Nc1nnc(/C=C/c2ccccc2)s1	-1	-1	6	1	5.8*	-7
Cc1ccc(C(=O)N=c2sccn2C)cc1S(=O)(=O)N1CCOCC1	0	0	6	3.7*	1	-6
COc1ccc2oc(=N)c(C(=O)Nc3ccc(F)cc3)cc2c1	-1	0	-1	0	0	-7
Cc1ccc(-c2c(C(=O)NCC(C)C)oc(=O)c3ccccc23)cc1	x	-1	-3	0	-1	x
Oc1c(Br)cc(Br)cc1C=Nc1ccc2c(c1)OCCO2	-1	-2	-3	-2	-3	-57
O=C(NN=C1CCCCCCCCCCC1)c1ccccc1F	0	0	12*	3	3	7
